According to PubChem BioAssay:
Activity calls are given as the source filed them.

Columns and labels:
[1] = small molecules captured by biotinylated probe aFSTL3 – biochemical, small-molecule microarray, fluorescence 635/667, stem cell growth factor project, primary screen (AID 1064); conditions: higher = more signal;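 further: measures binding of the biotinylated anti-FSTL3 antibody to printed compounds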
[2] = binders from COS7 lysate, DM2A8 probe, primary screen, torsin A project, cell lysate, small-molecule microarray, fluorescence 635/667 (AID 1065); conditions: higher = more signal, COS7 lysate expressing mutant human TOR1A
[3] = small molecules captured by biotinylated probe aFGF2 – biochemical, small-molecule microarray, fluorescence 635/667, stem cell growth factor project, primary screen (AID 1067); conditions: higher = more signal;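 further: measures binding of biotinylated aFGF2 protein to printed compounds on slides; z-score merges feature fluorescence and signal-to-noise across triplicate slides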
[4] = small molecules captured by biotinylated probe aFGF10 – biochemical, small-molecule microarray, fluorescence 635/667, stem cell growth factor project, primary screen (AID 1071); conditions: higher = more signal;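 further: score merges 667 nm spot intensity and signal to noise from triplicate slides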
[5] = molecular target: Neurogenic locus notch homolog protein 2 (Homo sapiens) (UniProt Q04721); assay: small molecules binding Notch2 protein – biochemical, small-molecule microarray, 635 nm fluorescence, stem cell growth factors, primary screen (AID 1073); conditions: higher = more signal
[6] = molecular target: Pro-neuregulin-1, membrane-bound isoform (Homo sapiens) (UniProt Q02297); assay: small molecules binding neuregulin-1 protein – biochemical, small-molecule microarray, fluorescence 635/667, psychiatric disease protein project, primary screen (AID 1075); conditions: NRG1 binding, 635 nm fluorescence, higher = more signal;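 further: score combines 667 nm spot fluorescence with signal to noise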
[7] = system: Neuregulin-1 EGF-like domain; assay: small molecules binding NRG1 EGF domain – biochemical, small-molecule microarray, 635 nm fluorescence, primary screen (AID 1081); conditions: higher = more signal;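 further: binding of the protein to compounds printed on small-molecule microarray slides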
[8] = FRG1 expression reporter modulators in myotubes – cell-based, C2C12 myotubes, firefly/Renilla luciferase, luminescence, FRG1 inhibition for FSHD, primary screen (AID 1084); conditions: FRG1 promoter luciferase, higher = more signal, called active from +8 up or from −8 down
[9] = small molecules captured by biotinylated probe aFST – biochemical, small-molecule microarray, fluorescence 635/667, stem cell growth factor project, primary screen (AID 1086); conditions: higher = more signal;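 further: score merges 667 nm fluorescence with signal-to-noise of each printed compound spot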
[10] = binders of probe aHhip on microarray, primary screen, stem cell growth factor project, biochemical, small-molecule microarray, fluorescence 635/667 (AID 1087); conditions: higher = more signal;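 further: score merges spot fluorescence at 667nm with spot signal to noise ratio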
[11] = system: PRMT1 (protein arginine N-methyltransferase 1); assay: small molecules binding arginine methyltransferase PRMT1 – biochemical, small-molecule microarray, 635 nm fluorescence, primary screen (AID 1088); conditions: higher = more signal;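 further: binding of Prmt1 protein to compounds spotted on small-molecule microarray slides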
[12] = growth effects on S. cerevisiae YJM789 – YJM789 clinical isolate, OD600, 24 h, basal, primary screen (AID 1089); conditions: higher = more signal, called active from +8 up or from −8 down;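 further: growth of clinical yeast isolate S. cerevisiae YJM 789 seeded 1000 cells per well; test concentration not given here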
[13] = S. pombe growth modifiers, basal conditions – strain 972, OD600, 24 h, no modulator, primary screen (AID 1090);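 further: basal condition with compound alone and no growth modifier present; test concentration not given here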; conditions: S. pombe 972 growth, higher = more signal, called active from +8 up or from −8 down
[14] = budding yeast growth modifiers under rapamycin – strain BY4716, OD600, 96 h, primary screen (AID 1091); further: test concentration not given here; conditions: S. cerevisiae BY4716 + rapamycin, higher = more signal, called active from +8 up or from −8 down
[15] = molecular target: Torsin-1A-interacting protein 2 (Homo sapiens) (UniProt Q8NFQ8); assay: small molecules binding lysate-expressed LULL1 – cell lysate, human LULL1 lysate, 635/667 nm fluorescence, primary screen (AID 1092); conditions: small-molecule microarray, hLULL1 lysate binding, 635 nm fluorescence; higher = more signal;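 further: probe is lysate of COS7 cells overexpressing human LULL1; score merges per-feature 667 nm fluorescence with signal-to-noise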
[16] = optical density change of DRC41 E. coli – strain DRC41, OD650, 24 h, E. coli filamentation project, primary screen (AID 1093);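 further: MC1000 strain lacking acrAB efflux and sulA so SOS filamentation is blocked; test concentration not given here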; conditions: E. coli DRC41 growth, higher = more signal, called active from +8 up or from −8 down
[17] = probe aLefty2 binding to arrayed compounds – biochemical, biotinylated probe, 635/667 nm fluorescence, primary screen (AID 1094); conditions: small-molecule microarray, higher = more signal;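 further: score merges spot fluorescence near 667 nm with spot signal-to-noise ratio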
[18] = system: Noggin (protein binding on small-molecule microarray); assay: small molecules binding Noggin protein – biochemical, 635/667 nm fluorescence, primary screen (AID 1095); conditions: 635 nm fluorescence, higher = more signal;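 further: score merges 667 nm feature fluorescence with signal to noise over triplicate slides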
[19] = molecular target: Neurogenic locus notch homolog protein 3 (Homo sapiens) (UniProt Q9UM47); assay: small molecules binding NOTCH3 protein – biochemical, 635/667 nm fluorescence, primary screen (AID 1096); conditions: small-molecule microarray, 635 nm fluorescence, higher = more signal
[20] = probe aEGFR binding to arrayed compounds – biochemical, biotinylated probe, 635/667 nm fluorescence, primary screen (AID 1097); conditions: small-molecule microarray, higher = more signal;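 further: probe is a biotinylated anti-EGFR antibody binding compounds printed on slides; score combines fluorescence near 667 nm and signal to noise of each spot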

Sequence of Torsin-1A-interacting protein 2 (Homo sapiens) (Q8NFQ8 whole entry, looked up): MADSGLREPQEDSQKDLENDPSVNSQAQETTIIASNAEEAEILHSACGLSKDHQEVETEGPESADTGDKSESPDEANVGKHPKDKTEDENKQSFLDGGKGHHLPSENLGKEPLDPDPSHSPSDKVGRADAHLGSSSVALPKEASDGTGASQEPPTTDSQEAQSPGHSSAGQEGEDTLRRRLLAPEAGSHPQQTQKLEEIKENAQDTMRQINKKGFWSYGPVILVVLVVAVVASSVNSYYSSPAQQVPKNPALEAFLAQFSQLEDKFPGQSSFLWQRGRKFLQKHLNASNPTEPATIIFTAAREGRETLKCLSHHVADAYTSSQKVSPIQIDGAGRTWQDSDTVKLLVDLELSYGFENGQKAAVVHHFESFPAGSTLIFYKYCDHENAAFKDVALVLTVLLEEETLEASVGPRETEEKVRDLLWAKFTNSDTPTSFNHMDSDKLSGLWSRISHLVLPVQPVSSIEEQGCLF
Sequence of Neurogenic locus notch homolog protein 2 (Homo sapiens) (Q04721 whole entry, looked up, canonical isoform): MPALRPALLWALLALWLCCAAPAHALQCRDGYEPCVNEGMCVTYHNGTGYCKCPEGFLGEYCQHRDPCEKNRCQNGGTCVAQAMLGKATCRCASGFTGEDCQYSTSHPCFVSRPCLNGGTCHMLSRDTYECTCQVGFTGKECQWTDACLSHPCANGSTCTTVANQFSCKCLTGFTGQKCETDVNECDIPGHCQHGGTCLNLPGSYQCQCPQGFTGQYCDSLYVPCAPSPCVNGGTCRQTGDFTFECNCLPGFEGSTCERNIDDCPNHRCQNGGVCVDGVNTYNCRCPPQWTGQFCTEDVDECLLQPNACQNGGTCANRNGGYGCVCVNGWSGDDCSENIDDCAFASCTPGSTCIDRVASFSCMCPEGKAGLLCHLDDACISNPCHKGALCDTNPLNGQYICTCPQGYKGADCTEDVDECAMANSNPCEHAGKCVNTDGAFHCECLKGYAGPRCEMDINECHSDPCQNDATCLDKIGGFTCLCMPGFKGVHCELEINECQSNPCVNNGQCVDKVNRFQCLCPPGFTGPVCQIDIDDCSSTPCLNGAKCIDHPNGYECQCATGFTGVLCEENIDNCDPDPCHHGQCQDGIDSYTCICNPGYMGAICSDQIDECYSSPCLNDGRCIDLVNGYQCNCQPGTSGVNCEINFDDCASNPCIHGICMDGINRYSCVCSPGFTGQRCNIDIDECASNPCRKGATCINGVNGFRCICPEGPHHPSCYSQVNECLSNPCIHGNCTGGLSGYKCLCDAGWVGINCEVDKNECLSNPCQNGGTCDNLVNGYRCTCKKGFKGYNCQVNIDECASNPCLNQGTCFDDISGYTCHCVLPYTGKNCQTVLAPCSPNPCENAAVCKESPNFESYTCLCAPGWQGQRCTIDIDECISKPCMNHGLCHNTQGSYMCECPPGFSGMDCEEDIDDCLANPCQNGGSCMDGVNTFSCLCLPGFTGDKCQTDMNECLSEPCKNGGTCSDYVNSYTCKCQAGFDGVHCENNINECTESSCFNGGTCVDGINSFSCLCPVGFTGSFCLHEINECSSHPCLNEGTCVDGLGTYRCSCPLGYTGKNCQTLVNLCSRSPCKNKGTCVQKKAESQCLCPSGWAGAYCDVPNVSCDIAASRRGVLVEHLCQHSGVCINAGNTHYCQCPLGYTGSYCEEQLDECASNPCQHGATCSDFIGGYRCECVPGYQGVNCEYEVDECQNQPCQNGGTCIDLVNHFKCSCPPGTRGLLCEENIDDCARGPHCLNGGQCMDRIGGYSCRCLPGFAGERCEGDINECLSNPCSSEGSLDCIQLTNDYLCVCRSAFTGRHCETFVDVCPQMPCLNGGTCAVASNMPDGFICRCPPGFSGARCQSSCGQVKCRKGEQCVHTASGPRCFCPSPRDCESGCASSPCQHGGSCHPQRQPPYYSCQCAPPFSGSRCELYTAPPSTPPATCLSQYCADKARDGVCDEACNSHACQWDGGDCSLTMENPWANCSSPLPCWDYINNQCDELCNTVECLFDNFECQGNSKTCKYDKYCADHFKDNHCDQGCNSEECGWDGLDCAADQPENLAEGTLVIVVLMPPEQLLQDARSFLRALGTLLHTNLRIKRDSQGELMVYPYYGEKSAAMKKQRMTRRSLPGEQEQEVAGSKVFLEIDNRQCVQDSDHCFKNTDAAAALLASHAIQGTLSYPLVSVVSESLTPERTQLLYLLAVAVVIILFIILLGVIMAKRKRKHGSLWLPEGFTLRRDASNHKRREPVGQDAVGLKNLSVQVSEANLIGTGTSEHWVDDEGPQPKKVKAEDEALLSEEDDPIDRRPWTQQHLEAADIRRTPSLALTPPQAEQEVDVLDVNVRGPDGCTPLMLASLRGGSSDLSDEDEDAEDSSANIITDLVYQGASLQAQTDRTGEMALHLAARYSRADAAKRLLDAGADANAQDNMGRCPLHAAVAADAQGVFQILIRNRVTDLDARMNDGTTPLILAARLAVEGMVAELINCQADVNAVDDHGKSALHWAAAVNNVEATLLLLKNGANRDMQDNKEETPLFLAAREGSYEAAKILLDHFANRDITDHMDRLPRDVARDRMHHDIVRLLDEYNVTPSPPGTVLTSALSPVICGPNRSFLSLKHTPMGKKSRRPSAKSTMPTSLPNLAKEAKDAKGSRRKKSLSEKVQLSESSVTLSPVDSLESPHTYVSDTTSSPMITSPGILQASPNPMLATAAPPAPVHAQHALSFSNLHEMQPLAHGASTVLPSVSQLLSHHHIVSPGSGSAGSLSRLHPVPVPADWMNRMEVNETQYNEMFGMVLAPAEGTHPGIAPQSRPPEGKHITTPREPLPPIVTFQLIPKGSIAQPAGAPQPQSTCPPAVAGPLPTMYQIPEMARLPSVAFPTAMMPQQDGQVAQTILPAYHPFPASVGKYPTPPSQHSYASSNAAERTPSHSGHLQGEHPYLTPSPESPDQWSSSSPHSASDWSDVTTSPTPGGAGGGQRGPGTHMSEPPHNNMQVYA
Sequence of Pro-neuregulin-1, membrane-bound isoform (Homo sapiens) (Q02297 whole entry, looked up, the tested form may be a part, canonical isoform): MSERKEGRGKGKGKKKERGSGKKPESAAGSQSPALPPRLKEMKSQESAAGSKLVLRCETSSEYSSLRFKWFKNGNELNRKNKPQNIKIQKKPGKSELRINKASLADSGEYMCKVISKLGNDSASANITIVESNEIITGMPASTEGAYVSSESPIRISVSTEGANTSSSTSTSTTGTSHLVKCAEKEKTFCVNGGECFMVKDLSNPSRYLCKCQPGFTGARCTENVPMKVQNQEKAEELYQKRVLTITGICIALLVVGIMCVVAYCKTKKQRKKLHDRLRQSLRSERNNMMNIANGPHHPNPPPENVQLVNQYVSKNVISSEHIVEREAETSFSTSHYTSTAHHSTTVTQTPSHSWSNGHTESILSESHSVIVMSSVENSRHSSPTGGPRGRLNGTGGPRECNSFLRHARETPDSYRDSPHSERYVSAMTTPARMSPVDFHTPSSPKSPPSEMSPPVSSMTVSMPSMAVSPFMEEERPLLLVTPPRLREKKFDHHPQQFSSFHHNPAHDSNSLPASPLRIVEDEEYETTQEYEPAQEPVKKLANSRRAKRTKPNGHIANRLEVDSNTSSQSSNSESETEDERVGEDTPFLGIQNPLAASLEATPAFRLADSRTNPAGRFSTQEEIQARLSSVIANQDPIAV

Structure (SMILES)	composite z-score [1]	composite z-score [2]	composite z-score [3]	composite z-score [4]	composite z-score [5]	composite z-score [6]	composite z-score [7]	z-score [8]	composite z-score [9]	composite z-score [10]	composite z-score [11]	z-score [12]	z-score [13]	z-score [14]	composite z-score [15]	z-score [16]	composite z-score [17]	composite z-score [18]	composite z-score [19]	composite z-score [20]
CC(C)CNC(=O)[C@@H]1c2ccccc2C(=O)N(CC23CC4CC(CC(C4)C2)C3)[C@H]1c1ccc(CO)cc1	-0.146	0.0614	-0.0056	0.205	0.632	0.792	0.99	-1.49 (inactive)	0.507	-0.115	0.797	-0.998 (inactive)	-1.88 (inactive)	-0.243 (inactive)	2.69	-0.109 (inactive)	-0.121	0.264	0.953	-0.146
CCOC(=O)C1=CC[C@@H](c2ccccc2Cl)N(S(=O)(=O)c2ccc(C)cc2)[C@H]1c1cccc(OC)c1	-0.329	0.0632	-0.0276	0.317	0.408	0.0948	0.971	-0.38 (inactive)	0.289	0.0139	0.336	0.318 (inactive)	0.957 (inactive)	2.88 (inactive)	1.84	-1.08 (inactive)	-0.186	-0.0339	0.506	-0.125
C=CCNC(=O)[C@H]1[C@@H]2C(=O)O[C@@H](c3ccccc3)[C@@H](c3ccccc3)N2[C@@H](c2ccccc2OCCO)[C@]12C(=O)N(C(=O)OCCOC)c1ccccc12	0.041	0.3	-0.0226	0.832	0.716	1.54	1.13	-2.27 (inactive)	0.186	0.0623	1.51	1.5 (inactive)	2.05 (inactive)	5.15 (inactive)	2.78	-0.513 (inactive)	-0.196	0.786	1.12	-0.0828
C=CCOC(=O)[C@@H]1[C@H]2C(=O)O[C@H](c3ccccc3)[C@H](c3ccccc3)N2[C@H](c2ccc(OCCOC(=O)[C@H]3C[C@H]4C(=O)NCC(=O)N4[C@H]3c3ccc(O)cc3)cc2)[C@@]12C(=O)Nc1ccc(I)cc12	-0.223	0.826	-0.0834	0.22	0.948	0.675	0.86	1.2 (inactive)	0.377	-0.54	1.53	1.22 (inactive)	0.761 (inactive)	4.27 (inactive)	2.08	-0.615 (inactive)	-0.162	1.59	1.15	0.0026
C=CCC(OC(C)=O)[C@@H]1[C@@H](N(Cc2ccc(-c3cccc(C(F)(F)F)c3)o2)C(=O)Cc2ccc(OC)cc2)c2cc(OCCCO)ccc2N1C(=O)c1ccc2ccccc2n1 (stereo not given in full)	0.0523	-0.0913	-0.0922	0.745	-0.485	-0.249	-0.433	0.312 (inactive)	0.364	-0.16	-0.538	0.195 (inactive)	0.153 (inactive)	-0.44 (inactive)	0.806	-0.555 (inactive)	-0.0998	-0.306	-0.412	-0.0828
C[C@]1(C(=O)NCC(F)(F)F)c2ccccc2C(=O)N(Cc2ccc(OC(F)(F)F)cc2)[C@H]1c1ccc(CO)cc1	-0.303	0.67	-0.0757	0.198	-0.298	0.0763	0.531	-3.89 (inactive)	-0.209	-0.0645	0.64	0.0118 (inactive)	-0.47 (inactive)	-0.568 (inactive)	1.03	-0.975 (inactive)	-0.133	0.344	-0.464	-0.0987
COc1ccc(C#Cc2ccc3c(c2)[C@]2(C(=O)N3)[C@H](C(=O)Nc3nc4ccccc4s3)[C@H]3C(=O)O[C@H](c4ccccc4)[C@H](c4ccccc4)N3[C@@H]2c2ccc(OCCO)cc2)cc1	-0.113	1.45	0.0015	0.977	1.5	1.31	1.08	4.94 (inactive)	0.349	-0.216	1.55	3.16 (inactive)	2.06 (inactive)	1.64 (inactive)	2.7	0.361 (inactive)	-0.0412	0.994	1.1	0.123
CCCC[C@H]1OB(O)C[C@H]2C1=C(COC)C[C@H]1C(=O)C=CC(=O)[C@H]12	-0.54	0.007	-0.0582	0.183	0.861	-0.279	-0.0265	0.254 (inactive)	0.534	0.206	1.42	0.275 (inactive)	-1.56 (inactive)	-0.293 (inactive)	0.117	0.898 (inactive)	-0.0798	0.747	0.936	-0.071
CC(C)C[C@@H]1NC(=O)[C@@H]2C[C@H](C(=O)O)[C@H](c3ccc(O)cc3)N2C1=O	-0.451	1.9	-0.121	0.338	0.529	0.833	1.23	-0.93 (inactive)	0.186	0.0373	1.54	-1.45 (inactive)	-1.34 (inactive)	-0.42 (inactive)	1.77	2.31 (inactive)	-0.0433	1.02	1.09	0.0226
